Experimental findings from PubChem BioAssay AID624330 (Southern Research Specialized Biocontainment Screening …, 2012) are described below.

SMILES strings stand for the structures. The whole screen tested about 340,000 compounds, of which about 2,100 (0.62%) were called active.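 The calls were made as follows: active = first-screen hits whose inhibition reached a set limit at any dose in the follow-up dose series; inconclusive = inhibition above the set first-screen limit but never retested; inactive = the rest.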 Not all results are given here. Measured potencies and affinities stand elsewhere.

Sequence of Rac GTPase-activating protein 1 (Homo sapiens) (Q9H0H5 whole entry, looked up): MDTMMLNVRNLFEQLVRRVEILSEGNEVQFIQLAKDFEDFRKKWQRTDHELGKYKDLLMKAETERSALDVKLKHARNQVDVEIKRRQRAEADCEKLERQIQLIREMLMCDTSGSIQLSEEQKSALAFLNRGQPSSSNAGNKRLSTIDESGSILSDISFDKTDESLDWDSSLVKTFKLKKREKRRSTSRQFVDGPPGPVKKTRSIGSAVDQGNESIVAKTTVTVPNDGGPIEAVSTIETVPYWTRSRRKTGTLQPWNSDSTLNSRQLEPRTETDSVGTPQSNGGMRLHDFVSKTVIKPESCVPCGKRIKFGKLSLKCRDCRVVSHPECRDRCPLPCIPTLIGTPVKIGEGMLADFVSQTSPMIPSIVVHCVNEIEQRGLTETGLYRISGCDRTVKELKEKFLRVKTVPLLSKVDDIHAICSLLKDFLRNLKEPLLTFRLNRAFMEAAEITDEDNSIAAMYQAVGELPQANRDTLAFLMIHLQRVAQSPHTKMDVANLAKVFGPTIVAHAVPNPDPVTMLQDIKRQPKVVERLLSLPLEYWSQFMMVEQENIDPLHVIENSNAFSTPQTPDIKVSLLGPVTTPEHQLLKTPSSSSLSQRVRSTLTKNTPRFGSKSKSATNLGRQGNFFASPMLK

The experiment addresses Rac GTPase-activating protein 1 (Homo sapiens) (UniProt Q9H0H5). The experiment in a line: blockers of MgcRacGAP-driven Rac1 GTP hydrolysis – biochemical, ADP Hunter fluorescence, primary and confirmatory, confirmation (AID 624330).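 Also: fluorescence reports GDP produced by GAP-driven GTP hydrolysis.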 The following applies: MgcRacGAP-stimulated Rac1 GTP hydrolysis, at 30 µM, hits give high values, GST-tagged Rac1 F28L mutant substrate.
For orientation: inhibition means the change of the read-out against control, counted positive when it falls. Turning to `CSCC[C@H](NC(=O)C1CCC(CNC(=O)[C@@H]2CCCN2C(=O)OC(C)(C)C)CC1)C(=O)O` (some centres not stated), the inhibition is 0.46% (inactive).
Regarding `Cc1ccccc1COCCN1CCN(S(=O)(=O)c2ccccc2)CCC1=O`, the inhibition was 12.5% (inactive).
On to `CC(C)Oc1ccc(C(=O)Nc2ccc([N+](=O)[O-])cc2)cc1`, for which the inhibition was 11.4% (inactive).
The same measure for `Cc1cc(=O)oc2cc(NC(=O)c3ccccc3Cl)ccc12`: 9.35% (inactive); for `CCCc1c(C(=O)N/N=C/C=C/c2ccccc2)nnn1-c1nonc1N`: 15.9% (inactive).
Consider `COc1ccc(OC(=O)c2cccc(S(=O)(=O)N3CCCC3)c2)cc1`, for which the inhibition was 15.8% (inactive).
As to `O=C(Oc1cccnc1)c1cc(S(=O)(=O)N2CCCCC2)ccc1Cl`, the inhibition is 2.68% (inactive).
On to `O=[N+]([O-])c1ccc(C2=Nn3c(Cn4nnc5ccccc54)nnc3SC2)cc1`, for which the inhibition was 10.3% (inactive).
For the molecule `COc1cccc(Oc2cnc(N)nc2-c2ccc(OC)cc2O)c1`, the inhibition is 6.49% (inactive).
In the case of `CCOc1ccc(-c2nc(N)ncc2Oc2ccc(OC)cc2)c(O)c1`, the inhibition is 1.9% (inactive).
Take `C=C(C)COc1ccc(-c2nc(N)ncc2Oc2ccccc2OCC)c(O)c1`: the inhibition is 10.4% (inactive).
For `CCOc1ccc(-c2[nH]ncc2Oc2ccccc2OCC)c(O)c1`, the inhibition was 6.69% (inactive).
As for `COc1cccc(Oc2cncnc2-c2ccc(OC)cc2O)c1`, the inhibition is 8.42% (inactive).
The same measure for `C=C(C)COc1ccc(-c2nc(N)ncc2Oc2ccc(OC)cc2)c(O)c1`: -7.13% (inactive); for `Cc1ccc(S(=O)(=O)N2CCOCC2)cc1C(=O)OCC(=O)NC1CCCC1`: 3.52% (inactive); for `CC(C)(C)NC(=O)NC(=O)COC(=O)CNC(=O)c1cccc(F)c1`: 0.76% (inactive).
In the case of `CCOC(=O)Cc1csc(NC(=O)CN2CCOCC2)n1`, the inhibition was 5.22% (inactive).
Consider `O=C1NC2(CCc3ccccc32)C(=O)N1CCOc1ccc(Cl)cc1` (configuration not stated), for which the inhibition was 2.47% (inactive).
`CCN(C1CCS(=O)(=O)C1)S(=O)(=O)c1ccc(Cl)s1` (configuration not stated): the inhibition was 4.17% (inactive).
Next, `CCOC(=O)C1=C(O)CSC1=Nc1cccc2ccccc12`: 1.02% (inactive); `c1ccc2nc3ccccc3nc2c1`: 2.14% (inactive).
Turning to `COc1ccc(OC)c(CN2CCN(C(=O)c3cccc4ccccc34)CC2)c1`, the inhibition is 13.1% (inactive).
Turning to `Cc1ccc(CN2CCN(C(=O)c3cccc4ccccc34)CC2)cc1`, the inhibition is 23.8% (inactive).
With `Cc1cccc(CN2CCN(C(=O)c3cccc4ccccc34)CC2)c1`, the inhibition was 15.3% (inactive).
Next, `COc1cccc(CN2CCN(C(=O)c3cccc4ccccc34)CC2)c1OC`: 17.9% (inactive).
The same measure for `Cc1cc(C)c(C)c(OCCCN(C)C)c1`: 17% (inactive); for `CSc1nnnn1-c1cccc(O)c1`: -2.6% (inactive); for `Cc1cc(Cl)ccc1Oc1ncnc2onc(C)c12`: 4.86% (inactive).
`CCOCCCNC(=O)c1ccc(OC2CCN(C(C)=O)CC2)c(OC)c1`: the inhibition is 9.51% (inactive).
The same measure for `COCc1cc(NCc2ccc(Cl)cc2)nc(C)n1`: 5.03% (inactive).
For `COCc1cc(Sc2ccc(Cl)cc2)nc(C)n1`, the inhibition was 3.56% (inactive).
`CC(C)(C)c1ccc(C2=NC(=O)C(CC(=O)O)S2)cc1` (configuration not stated): the inhibition was 10.5% (inactive).
`CN(C1=NC(=O)C(CC(=O)O)S1)c1ccc(O)cc1` (configuration not stated): the inhibition is 2.49% (inactive).
Turning to `Cc1nn(CC(=O)NCC(C)c2ccccc2)c(=O)c2cc3occc3n12` (configuration not stated), the inhibition is 10% (inactive).
Next, `Cc1ccc(-c2csc3ncnc(SCC(=O)c4ccc5c(c4)OCCO5)c23)cc1`: 1.98% (inactive); `CC1Cc2ccccc2N1C(=O)COc1ccc2c(c1)OCO2` (configuration not stated): -12.8% (inactive).
On to `CC(=O)c1ccc(N2CCN(C(=S)NCc3ccco3)CC2)cc1`, for which the inhibition is 3.83% (inactive).
Consider `CC(=O)N1CCN(c2ccc(NCc3ccc(-c4ccc(Br)cc4)o3)cc2)CC1`, for which the inhibition is 5.41% (inactive).
Turning to `CC(=O)N1CCN(c2ccc(NCc3ccc(-c4cccc(Cl)c4)o3)cc2)CC1`, the inhibition is 15% (inactive).
Regarding `CC(=O)N1CCN(c2ccc(NC(=O)c3ccco3)cc2)CC1`, the inhibition is 8.89% (inactive).
Consider `COc1ccc(N2CCN(C(CNC(=O)OCc3ccccc3)c3ccco3)CC2)cc1` (configuration not stated), for which the inhibition was 23% (inactive).
For the molecule `COc1ccc(C2(C)NC(=O)N(CC(=O)Nc3c(C)n(C)n(-c4ccccc4)c3=O)C2=O)cc1` (configuration not stated), the inhibition is -6.4% (inactive).
Next, `CC(C)(C)OC(=O)C[C@@H]1C/C=C\C[C@H](CC(=O)N(CCO)Cc2ccccc2)C(=O)N[C@H](Cc2ccccc2)COC1=O`: -1.04% (inactive); `N#C/C(=C\c1cc([N+](=O)[O-])c(N2CCOCC2)cc1N1CCOCC1)c1nc2ccccc2[nH]1`: 6.08% (inactive); `N#C/C(=C\c1ccc(Sc2ccccc2)o1)c1nc2ccccc2[nH]1`: 11.4% (inactive).
For `N#C/C(=C\c1ccc(-c2ccc(C(=O)O)cc2)o1)c1nc2ccccc2[nH]1`, the inhibition is 2.64% (inactive).
For the molecule `N#C/C(=C\c1ccc(N2CCOCC2)c([N+](=O)[O-])c1)c1nc2ccccc2[nH]1`, the inhibition is 1.39% (inactive).
As to `CC1CN(C(=O)COC(=O)c2ccc3ccccc3c2)CC(C)O1` (configuration not stated), the inhibition was 8.18% (inactive).
`CCCCOC(=O)c1cccc(NC(=O)CC)c1`: the inhibition is -6.05% (inactive).
On to `O=C(C[C@H]1C/C=C\C[C@H](NC(=O)OCC2c3ccccc3-c3ccccc32)C(=O)OC[C@H](Cc2ccccc2)NC1=O)N[C@H](CO)Cc1ccccc1`, for which the inhibition is 3.81% (inactive).
For the molecule `CC(OC(=O)CC(C)c1ccccc1)C(=O)Nc1ccc(Cl)cn1` (configuration not stated), the inhibition is 4.3% (inactive).
`CCCc1nc2ccccc2c(=O)n1/N=C/c1ccccc1O`: the inhibition is 11.4% (inactive).
The same measure for `COc1ccc(/C=C/c2nc(N)nc(-c3ccccc3O)n2)cc1OC`: 4.75% (inactive); for `C/C=C/c1ccc(O)c(OC)c1`: 21.3% (inactive).
As for `COc1cc(/C=N/n2c(C)nc3ccccc3c2=O)cc(OC)c1O`, the inhibition is 7.15% (inactive).
In the case of `COc1ccc(/C=C/c2nc3ccccc3c(=O)n2-c2cccc(C(=O)O)c2)cc1`, the inhibition is 6.96% (inactive).
In the case of `COc1ccc(/C=N/n2c(C)nc3ccccc3c2=O)cc1OC`, the inhibition is 3.76% (inactive).
The same measure for `CCCc1nc2ccccc2c(=O)n1/N=C/c1ccc(O)cc1`: 6.59% (inactive); for `COc1ccc(-n2c(/C=C3\C(=O)N(C)c4ccccc43)nc3ccccc3c2=O)cc1`: 9.39% (inactive).
For the molecule `O=C(CN1CCN(C(=O)C2CCCO2)CC1)Nc1cc(C(F)(F)F)ccc1Cl` (configuration not stated), the inhibition is 4.9% (inactive).
`CCOC(=O)C1CCN(C(=O)c2cc(S(=O)(=O)N3CCCCCC3)ccc2OC)CC1`: the inhibition was 0.78% (inactive).
For the molecule `CCCCNC(=O)NC(C(=O)OC)C12CC3CC(CC(C3)C1)C2` (configuration not stated), the inhibition is 0.62% (inactive).
In the case of `CCCN(CCC)CCNS(=O)(=O)c1ccc2c(c1)CCN2C(=O)C1CCC1`, the inhibition was 12.9% (inactive).
With `CCCCN(CCCC)S(=O)(=O)c1ccc(NS(=O)(=O)c2ccc(NC(C)=O)cc2)cc1`, the inhibition is 5.52% (inactive).
For `COc1ccc(-c2nn(-c3ccccc3)cc2C(=O)NC2CCCCC2C)cc1` (configuration not stated), the inhibition is 7.37% (inactive).
For the molecule `CCOCCCNC(=O)C1CCCN(S(=O)(=O)c2ccc(-n3cnnn3)cc2)C1` (configuration not stated), the inhibition is 1.87% (inactive).
Take `CCOC(=O)c1ccc(NC(=S)NCCCn2ccnc2)cc1`: the inhibition was -38.2% (inactive).
The same measure for `COc1ccc(CCN2CN(S(=O)(=O)c3ccccc3)c3nc4ccccc4nc32)cc1OC`: 2.57% (inactive); for `CCOc1ccc(NC(=S)N(Cc2ccc(N(C)C)cc2)Cc2ccco2)cc1`: 1.67% (inactive); for `O=C(O)C1CCCN1S(=O)(=O)c1ccc2ccccc2c1` (configuration not stated): -1.39% (inactive).
On to `COC(=O)c1cccc(NS(=O)(=O)c2ccc(OC)c(OC)c2)c1C`, for which the inhibition was 4.85% (inactive).
With `O=C(CCCc1cccs1)Nc1nc(-c2ccc(F)cc2)cs1`, the inhibition is 9.23% (inactive).
Next, `O=C(c1cccs1)N1CCN(c2ncc(C(F)(F)F)cc2Cl)CC1`: 8.94% (inactive).
For the molecule `O=C(Cc1ccc(Cl)cc1)Nc1ccc2c(c1)C(=O)NC2=O`, the inhibition was 10.3% (inactive).
Take `COc1ccc(-c2c(-c3ccsc3)oc(=O)c3cc(OC)c(OC)cc23)cc1`: the inhibition is 3.56% (inactive).
Turning to `COc1ccc(/C=N/Nc2nc3ccccc3c(=O)n2-c2ccccc2)cc1OC`, the inhibition was 8.28% (inactive).
Next, `O=C(O)c1cccc(-n2c(/C=C/c3ccccc3)nc3ccccc3c2=O)c1`: -7.35% (inactive); `COc1ccc(/C=C/c2ccc3cccc(O)c3n2)cc1Br`: 5.56% (inactive); `CCOc1cc(/C=C/c2nc3ccccc3c(=O)[nH]2)ccc1O`: 11.1% (inactive).
As to `COc1cc(/C=C/c2ccc3cccc(O)c3n2)cc(OC)c1OC`, the inhibition is 3.89% (inactive).
On to `O=C(O)c1ccc(-n2c(/C=C/c3ccccc3)nc3ccccc3c2=O)cc1`, for which the inhibition was -4% (inactive).
For `Cc1cc(C)cc(Nc2c3c(nc4ncnn24)CCC3)c1`, the inhibition was 8.12% (inactive).
As to `CCC1=C(OC(=O)N(CC)CC)N2C(=O)OC(=NCCOC)[C@]2(Cc2ccccc2)[C@H]2C1=CC[C@H]1C(=O)N(CC(=O)OC)C(=O)[C@H]12`, the inhibition is 11.9% (inactive).
For the molecule `CN(C(=O)c1cccc(NC(=O)Cc2ccc(NC(=O)C3CCN(C(=O)C4CC4)CC3)cc2)c1)C1CCC1`, the inhibition was 6.53% (inactive).
Next, `O=C(NCc1cccnc1)C1CC(c2cccc(Br)c2)=NO1` (configuration not stated): 0.07% (inactive); `CC(C(=O)NCc1ccc(F)cc1)c1ccc([N+](=O)[O-])cc1` (configuration not stated): 8.32% (inactive); `CN1CCN(S(=O)(=O)c2ccc(Oc3ccc(F)cc3Br)nc2)CC1`: 6.58% (inactive).
Consider `CCC1CCCCN1C(=S)NC(=O)c1cc(Br)ccc1Cl` (configuration not stated), for which the inhibition is 4.56% (inactive).
As to `CCc1nnc(NC(=O)Cn2nnc(-c3ccccc3F)n2)s1`, the inhibition was 5.2% (inactive).
In the case of `CCCCCCCn1c2c(c(=N)c3ccccc31)CCC2`, the inhibition was 9.88% (inactive).
Next, `CCCCCn1c2c(c(=N)c3ccccc31)CCC2`: 7.04% (inactive); `O=C(CN1CCC(NC(=O)Nc2ccccc2)CC1)Nc1ccccc1F`: 5.94% (inactive).
